An excerpt weighted towards active compounds, which were near 1.2% of everything screened.
LRH-1 inv ag: inverse agonists of human LRH-1 (NR5A2); 360,000 compounds, 0.13% hits; AID 602396; inhibition, % at 3.6 µM; HEK293T StAR-luciferase reporter, LRH-1 transfected, 24 h; O00482;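 active = inhibition above the mean inhibition of all tested compounds plus 3 SD, cut at about 73% in these data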;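 also: 0% = DMSO wells and 100% = reporter-only cells lacking LRH-1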
Target sequence (O00482 whole entry, looked up): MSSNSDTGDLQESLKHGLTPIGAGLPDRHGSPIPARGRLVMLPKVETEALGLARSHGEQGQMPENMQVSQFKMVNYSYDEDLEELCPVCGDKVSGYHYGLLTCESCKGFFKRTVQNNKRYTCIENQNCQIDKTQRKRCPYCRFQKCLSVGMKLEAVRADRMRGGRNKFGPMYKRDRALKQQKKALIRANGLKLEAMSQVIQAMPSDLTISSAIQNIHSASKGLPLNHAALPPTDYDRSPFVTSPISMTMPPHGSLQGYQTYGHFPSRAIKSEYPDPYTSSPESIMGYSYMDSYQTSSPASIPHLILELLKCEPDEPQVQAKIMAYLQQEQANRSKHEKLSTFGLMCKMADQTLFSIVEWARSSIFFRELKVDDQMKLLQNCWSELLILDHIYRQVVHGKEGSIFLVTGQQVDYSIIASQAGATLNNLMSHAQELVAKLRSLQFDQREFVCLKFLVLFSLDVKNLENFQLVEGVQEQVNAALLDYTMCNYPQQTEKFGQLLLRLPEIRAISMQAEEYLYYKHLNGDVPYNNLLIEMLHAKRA
NCOA1 inh: inhibits human SRC1 coactivator. Q15788. HEK293 GAL4-SRC1 luciferase reporter, luminescence. inhibition, % at 3.6 µM. 360,000 compounds, 0.12% hits;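 active = inhibition above the campaign mean plus 3 SD, with each screening campaign given its own cutoff, cut at about 60% in these data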;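 also: 0% = DMSO treated cells and 100% = gossypol at 36 µM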
NCOA2 inhibitor: inhibits human steroid receptor coactivator 2 | 370,000 compounds, 0.17% hits | Q15596 | inhibition, % at 9 µM | AID 651957 | HEK293 GAL4-SRC2 luciferase reporter, luminescence;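 active = inhibition above the mean inhibition of all tested compounds plus 3 SD, set per campaign, cut at about 52% in these data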;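 also: 0% = DMSO treated cells and 100% = cells given Gossypol at 36 µM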
EBV LMP1 NFkB: Epstein-Barr LMP1 NF-kappaB reporter inhibition; LMP1-induced NF-kappaB luciferase reporter cells, luminescence; inhibition, % at 12.5 µM; 350,000 compounds, 0.69% hits; AID 504558; in the data active = inhibition above about 41%;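 also: 0% = neutral control wells and 100% = reference inhibitor control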
SRC3 inh: human NCOA3 inhibition; 360,000 compounds, 0.17% hits; Q9Y6Q9; inhibition, % at 3.6 µM; HEK293 GAL4-SRC3 luciferase reporter, luminescence;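 active = inhibition above a per-campaign cutoff, the mean of all compounds plus 3 SD, cut at about 60% in these data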;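 also: 0% = DMSO-treated cells and 100% = gossypol-treated cells at 36 µM; higher means less SRC3-driven luciferase light from the GAL4 reporter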
Shn3 inh set2: Schnurri-3 reporter inhibition in Clone20 osteoblasts. 360,000 compounds, 0.52% hits. inhibition, % at 12.5 µM. AID 588674. Clone20 osteoblast Shn3 3'UTR firefly luciferase, 24 h;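 active = mean inhibition of at least 75% with every replicate also reaching 75%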;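 also: 0% = median of neutral control wells and 100% = pilot-screen positive control compound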
Numbers without * were called inactive.

`CC(=O)c1ccc(NCCCN2CCC(C(O)(c3ccccc3)c3ccccc3)CC2)cc1` gave NCOA2 inhibitor -2.4.
Screening Cc1ccc(C(=O)O/N=C(\N)c2ccccn2)cc1C returned LRH-1 inv ag -11.1, NCOA1 inh -33.7, NCOA2 inhibitor 42.4, EBV LMP1 NFkB 55.8*, SRC3 inh -11.4 and Shn3 inh set2 45.4.
O=C(N/N=C/c1sc2ccccc2c1O)c1cccc2ccccc12 was read as LRH-1 inv ag 18.6, NCOA1 inh 11.7, NCOA2 inhibitor 16.3, EBV LMP1 NFkB 53.9*, SRC3 inh 32.2 and Shn3 inh set2 70.0.
Screening COc1ccc(OC)c(-c2nnc3n2N=C(c2ccc(OC)c(OC4CCCC4)c2)CS3)c1 returned LRH-1 inv ag 23.9, NCOA1 inh 16.0, NCOA2 inhibitor 25.4, EBV LMP1 NFkB 48.3*, SRC3 inh 8.1 and Shn3 inh set2 21.5.
`c1ccc(Nc2nc(NCc3ccco3)c3ccccc3n2)cc1` gave LRH-1 inv ag -52.9, NCOA1 inh -51.1, NCOA2 inhibitor 29.9, EBV LMP1 NFkB -13.8, SRC3 inh -1.6 and Shn3 inh set2 66.8.
`CCCCC(=O)NC(c1ccc(OC)c(OC)c1)c1c(O)ccc2ccccc12` (stereo unspecified) gave LRH-1 inv ag -17.3, NCOA1 inh 5.0, EBV LMP1 NFkB -8.6, SRC3 inh -0.5 and Shn3 inh set2 -50.6.
For COc1cc(Nc2nc(-c3ccccc3)c3cc(C)ccc3n2)cc(OC)c1OC the results were LRH-1 inv ag 5.4, NCOA1 inh 13.3, NCOA2 inhibitor 93.1*, EBV LMP1 NFkB -20.9, SRC3 inh 7.5 and Shn3 inh set2 83.9*.
For CC(C)(C)C(=O)Cn1ncc(Br)c(Br)c1=O the results were LRH-1 inv ag -21.7, NCOA1 inh -29.2, NCOA2 inhibitor -21.1, EBV LMP1 NFkB 61.4*, SRC3 inh -5.9 and Shn3 inh set2 89.4*.
For CCOc1ccc(C(=O)O/N=C(\N)c2ccccn2)cc1 the results were LRH-1 inv ag 28.7, NCOA1 inh 17.0, NCOA2 inhibitor 64.9*, EBV LMP1 NFkB 87.7*, SRC3 inh 39.3 and Shn3 inh set2 83.7.
Screening CCOc1ccc(-n2c(C)c(C(=O)OC)c3cc(O)ccc32)cc1 returned LRH-1 inv ag -10.4, NCOA1 inh -19.0, NCOA2 inhibitor 15.3, EBV LMP1 NFkB 12.1, SRC3 inh 17.0 and Shn3 inh set2 -0.1.
Screening CCCc1nnc(NC(=O)CS(=O)(=O)c2ccc(C)cc2)s1 returned LRH-1 inv ag -4.7, NCOA1 inh -15.9, NCOA2 inhibitor 6.8, EBV LMP1 NFkB -3.3, SRC3 inh -16.4 and Shn3 inh set2 11.4.
`CCN=C1NC(c2ccc(Cl)cc2)C(C(=O)OC)=C(C)N1Cc1cccc(C(F)(F)F)c1` (stereo unspecified) gave NCOA2 inhibitor -7.8.
Cc1ccc(S(=O)(=O)NC(CC(C)C)C(=O)NCC(c2ccco2)N2CCCCC2)cc1 (stereo unspecified) was read as LRH-1 inv ag 38.2, NCOA1 inh 64.6*, EBV LMP1 NFkB 49.1*, SRC3 inh 72.2* and Shn3 inh set2 47.4.
Screening CCOC(=O)C1(Cc2cccc(OC)c2)CCN(C/C=C/c2ccc(OC)cc2)CC1 returned LRH-1 inv ag 18.6, NCOA1 inh 10.6, NCOA2 inhibitor 24.0, EBV LMP1 NFkB 9.1, SRC3 inh 19.5 and Shn3 inh set2 88.0*.
O=C(COc1ccccc1)NNc1nc2c(F)cc(F)cc2s1 was read as LRH-1 inv ag -3.1, NCOA1 inh -0.8, NCOA2 inhibitor -27.8, EBV LMP1 NFkB 4.0, SRC3 inh 20.4 and Shn3 inh set2 -6.9.
Screening CC[C@@H](C(=O)[C@@H](C)[C@@H](O)[C@H](C)[C@@H]1O[C@@H]([C@@H](CC)C(=O)O)CC[C@@H]1C)[C@H]1O[C@]2(C=C[C@@H](O)[C@]3(CC[C@@](C)([C@H]4CC[C@](O)(CC)[C@H](C)O4)O3)O2)[C@H](C)C[C@@H]1C returned LRH-1 inv ag 85.8*, NCOA1 inh -39.4, NCOA2 inhibitor 2.5, EBV LMP1 NFkB -4.2, SRC3 inh 62.2* and Shn3 inh set2 81.6.
`COc1ccc(N/N=C/c2c(C(=O)O)ccc3ccccc23)cc1` gave LRH-1 inv ag -20.3, NCOA1 inh 13.0, NCOA2 inhibitor 14.6, EBV LMP1 NFkB 68.8*, SRC3 inh 52.1 and Shn3 inh set2 92.9*.
For C/C(=N\Nc1nc(-c2ccccn2)nc2ccccc12)c1ccc(F)cc1 the results were LRH-1 inv ag -3.2, NCOA1 inh -0.7, EBV LMP1 NFkB -6.6, SRC3 inh 19.8 and Shn3 inh set2 -21.4.
Screening O=C1C=CC(=O)c2c(O)c(N3CCN(CCO)CC3)c(Cl)c(O)c21 returned LRH-1 inv ag -7.0, NCOA1 inh -3.8, NCOA2 inhibitor -52.3, EBV LMP1 NFkB 71.5*, SRC3 inh -14.3 and Shn3 inh set2 98.8*.
Cn1c(-c2ccccc2)cc2c3no[n+]([O-])c3ccc21 was read as LRH-1 inv ag 1.2, NCOA1 inh -77.8, NCOA2 inhibitor -40.6, EBV LMP1 NFkB -7.3, SRC3 inh -92.0 and Shn3 inh set2 92.1*.
`COc1ccc(NC(=O)NCCCN2CCN(c3ccc(F)cc3)CC2)cc1OC` gave NCOA2 inhibitor -0.9.
Screening O=[N+]([O-])/C=C/c1c(OCc2ccccc2)ccc2ccccc12 returned LRH-1 inv ag -15.0, NCOA1 inh -1.4, EBV LMP1 NFkB -19.8 and SRC3 inh -10.3.
`Nc1ccccc1SC1CC(=O)N(c2ccccc2Cl)C1=O` (stereo unspecified) gave LRH-1 inv ag -16.7, NCOA1 inh 3.3, NCOA2 inhibitor -9.3, EBV LMP1 NFkB 46.8*, SRC3 inh -14.0 and Shn3 inh set2 -16.0.
`Nc1ccc2c(c1)OC1(CCCC1)O2` gave LRH-1 inv ag 25.6, NCOA1 inh 50.5, NCOA2 inhibitor 66.1*, EBV LMP1 NFkB 59.1*, SRC3 inh 54.5 and Shn3 inh set2 78.4.
`Cc1cccc(C(=O)n2c(=S)nc3cc(C)ccn32)c1` gave LRH-1 inv ag -158.7, NCOA1 inh -61.5, NCOA2 inhibitor -71.8, EBV LMP1 NFkB 32.9, SRC3 inh -24.8 and Shn3 inh set2 16.0.
`COC(=O)[C@]12C[C@H](CC(=O)NCc3ccc(C)o3)C(=O)N(CCc3ccc(OC)c(OC)c3)C1=C[C@H](C(C)C)O[C@@H]2C1CC1` gave NCOA2 inhibitor -6.5.
Screening Clc1ccc(-n2c(SCc3cccc4ccccc34)nnc2-c2ccccc2)cc1 returned NCOA2 inhibitor -19.9.
For COc1ccc(CNS(=O)(=O)CC2NCCc3ccccc32)cc1 (stereo unspecified) the results were NCOA2 inhibitor 7.7.
For COc1cc(C(=O)O/N=C(\N)c2ccccn2)cc(OC)c1OC the results were LRH-1 inv ag -13.1, NCOA1 inh -7.7, NCOA2 inhibitor -6.3, EBV LMP1 NFkB -2.9, SRC3 inh -4.3 and Shn3 inh set2 -30.3.
CC1=C(C(=O)OCc2ccc3c(c2)OCO3)C(c2ccc(Cl)cc2)NC(=O)N1 (stereo unspecified) was read as LRH-1 inv ag 61.8, NCOA1 inh 75.4*, NCOA2 inhibitor 59.2*, EBV LMP1 NFkB 81.1*, SRC3 inh 65.0* and Shn3 inh set2 12.2.
`CN(CC(=O)Nc1cccc(S(=O)(=O)N2CCOCC2)c1)CC(=O)Nc1ccc(Cl)c(C(F)(F)F)c1` gave LRH-1 inv ag 6.3, NCOA1 inh 1.0, NCOA2 inhibitor 6.1, EBV LMP1 NFkB 4.7, SRC3 inh 10.8 and Shn3 inh set2 88.1*.
For N#Cc1ccc(Cn2ccc3ccc(-c4ccc5ccn(C(=O)c6ccccc6)c5c4)cc32)cc1 the results were NCOA2 inhibitor -22.0.

Bioassay records (PubChem)
